# According to PubChem BioAssay AID1863 (Southern Research Specialized Biocontainment Screening …, 2009):
# Among all 300,000 compounds or so, about 480 (0.16%) were called active. A selection follows. Results with a measured potency or affinity are listed apart. A number with no mark means an inactive call.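 The calls were made as follows: active = inhibition over 29.93%, a cutoff 3 SD above the screen mean, later confirmed by dose response; inconclusive = inhibition over 29.93% but no dose response follow-up; inactive = inhibition at most 29.93% or unconfirmed.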
# Assay: inhibitors of PhoP regulon expression, primary screen, Salmonella Typhimurium, GFP reporter (AID 1863);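 also: 0% = low Mg2+ inducing control and 100% = high Mg2+ repressing control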
# Settings: S. Typhimurium PhoP-regulated promoter GFP reporter, 4 h; at 50 µM; hits give high values
row,SMILES,inhibition
1,COC(=O)c1ccccc1NC(=O)C1CCN(C(=O)Cc2ccccc2)CC1,3.37%
2,CCOC(=O)COc1c(Br)cc(/C=C2\SC(=O)N(CC(=O)N3CCCC3)C2=O)cc1OC,5.47%
3,COc1ccc(N(C(=O)CNC(=O)c2cccs2)C(C(=O)NC2CCCC2)c2ccncc2)cc1 (configuration not stated),-0.95%
4,Cc1nc2nc3c(cn2n1)C(=O)CC(C)(C)C3,-6.32%
5,CC(C)n1c(SCC(=O)NC2CC2)nnc1-c1ccco1,3.76%
6,CCOC(=O)CSc1nc2c(c(=O)n1-c1ccc(OCC)cc1)SCC2,-4.68%
7,Cc1ccc(C(=O)c2no[n+]([O-])c2C(=O)c2ccc(C)cc2)cc1,-26.5%
8,COc1ccc(C(=O)c2no[n+]([O-])c2C(=O)c2ccc(OC)cc2)cc1,-73.5%
9,Cc1ccc(S(=O)(=O)NN2C(=O)c3ccccc3NC2c2ccccc2O)cc1 (configuration not stated),2.27%
10,Cc1onc(-c2ccccc2)c1C(=O)NC(=S)NNC(=O)c1ccccc1O,18.4%
11,Cc1onc(-c2ccccc2)c1C(=O)NC(=S)NNC(=O)c1ccc(O)cc1,-7.99%
12,CC(C)[C@@H](COc1ccccc1)N1CCN(Cc2ccccc2)CCC1=O,11.4%
13,Cc1ccc(N(CC(=O)NC2CCCCC2)C(=O)CNC(=O)c2cccs2)cc1,5.02%
14,CNC[C@H](CC1CCCCC1)NC[C@H](CO)NCCc1cccc(C(F)(F)F)c1,13%
15,CNC[C@H](CC1CCCCC1)NC[C@H](CO)NCC1(c2ccccc2)CC1,5.82%
16,Cc1ccccc1NC(=O)NC1(C(=O)NCc2ccco2)CCCCC1,-5.56%
17,Cc1cccc(NC(=O)CSc2nnc(-c3ccncc3)n2CC2CCCO2)c1 (configuration not stated),0.37%
18,Clc1ccc2[nH]c3c(NCCN4CCOCC4)ncnc3c2c1,-2.52%
19,Clc1ccc2[nH]c3c(NCC4CCCO4)ncnc3c2c1 (configuration not stated),17.8%
20,COc1ccc(NC(=O)CSc2cc(C(=O)c3nccn3C)c3ccccc3n2)cc1,3.48%
21,CCOc1ccc(NC(=O)c2cc(Cl)nc3ccccc23)cc1,1.03%
22,C=CCNc1nc(Nc2ccccc2F)nc(OCC)n1,-4.99%
23,Cc1ccccc1Nc1nc(NCc2ccco2)c2ccccc2n1,25.6%
24,Cc1ccc(-c2nc(NCc3ccco3)c3ccccc3n2)cc1,23.9%
25,COc1ccccc1Nc1nc(NCc2ccco2)c2ccccc2n1,48%

row,SMILES,inhibition
1,OCCNc1nc(NCc2ccccc2)c2ccccc2n1,3.19%
2,Oc1ccccc1Nc1nc(NCc2ccccc2)c2ccccc2n1,-0.55%
3,Fc1ccccc1-c1nc(NCc2ccco2)c2ccccc2n1,-13.7%
4,CCc1noc(C)c1C(=O)Nc1ncc(C)s1,2.49%
5,CCC(Oc1ccccc1)C(=O)Nc1nc2ccccc2[nH]1 (configuration not stated),-3.54%
6,Cc1ccc2cc(C(c3nnnn3C3CCCC3)N(Cc3ccco3)Cc3cccs3)c(=O)[nH]c2c1 (configuration not stated),-2.55%
7,CN1CCc2c(sc3nc(NCCO)n(-c4cccc(Cl)c4)c(=O)c23)C1,-3.53%
8,CC(Oc1ccccc1)C(=O)N=C1SC2CS(=O)(=O)CC2N1c1ccc(F)cc1 (configuration not stated),-3.91%
9,O=S(=O)(Nc1nc2ccccc2nc1NCC1CCCO1)c1ccc(F)cc1 (configuration not stated),6.59%
10,Cc1cc2ncn(/N=C/c3ccc([N+](=O)[O-])s3)c2cc1C,-6.99%
11,Cc1cccc(C)c1NC(=O)CNCC(=O)Nc1c(C)cccc1C,0.56%
12,O=C(O)c1cccc(NC(=O)c2ccc3c(c2)C(=O)N(CC2CCCO2)C3=O)c1 (configuration not stated),-1.15%
13,O=C(CSc1nc2ccccc2s1)NCc1cc([N+](=O)[O-])ccc1O,-4.94%
14,Cc1cc(Cl)ccc1NC(=O)CCC(=O)N/N=C/c1cc([N+](=O)[O-])ccc1O,12.1%
15,O=[N+]([O-])c1cccc(/C=N/Nc2ccccn2)c1,-2.55%
16,Cc1ccc(C)c(NC(=O)CCC(=O)N/N=C/c2cc([N+](=O)[O-])ccc2O)c1,8.86%
17,O=C(CSc1ccccn1)N/N=C/c1cccc([N+](=O)[O-])c1,0.8%
18,COc1cc([N+](=O)[O-])cc(/C=N/NC(=O)CSc2ccccn2)c1O,24.8%
19,O=[N+]([O-])c1ccc(/C=N/Nc2ccccn2)cc1,4.65%
20,O=C(CSc1nc2ccccc2s1)N/N=C/c1ccccc1C(=O)O,-5.31%
21,O=C1CCc2cc(NS(=O)(=O)c3ccccc3)cc3c2N1CCC3,3.44%
22,CCOC(=O)C1(Cc2ccc(Cl)cc2)CCN(C2CCC2)CC1,-6.48%
23,CC(C)c1nc(SCC(=O)Nc2cccc(S(N)(=O)=O)c2)n[nH]1,-17.9%
24,COc1ccc(CC(=O)Nc2nc(-c3ccccc3)c(C(C)=O)s2)cc1OC,5.08%
25,COc1ccc(S(=O)(=O)N2CCC(C(=O)NCCCc3ccccc3)CC2)cc1,-11.5%

row,SMILES,inhibition
1,NC(N)=NC(=S)Nc1ccc(Cl)cc1,-3.56%
2,CC(C)N=C(N)N=C(N)Nc1ccc(Cl)cc1,-0.65%
3,O=C(NCc1ccccc1)c1cncc(Br)c1,3.01%
4,CC1CCC2(CC1)NC(=O)N(CC(=O)c1cn(CCC#N)c3ccccc13)C2=O (configuration not stated),-10.8%
5,Cc1cc(C)n2nc(C(=O)OCC(=O)c3c[nH]c4ccccc34)nc2n1,10.2%
6,COc1ccc(CNC(=O)CSc2nnc(NC(=O)C3CC3)s2)cc1,-0.4%
7,Oc1ccc(/C=N/Nc2nccnc2Cl)cc1,5.13%
8,Oc1ccccc1/C=N/Nc1ncc(Br)cn1,-2.93%
9,Oc1ccccc1/C=N/Nc1nccnc1Cl,25.1%
10,Oc1c(Cl)cc(Cl)cc1/C=N/Nc1ncc(Br)cn1,6.58%
11,Cc1ccccc1-n1c(SCC(=O)N/N=C/c2sccc2C)nc2ccccc2c1=O,-15.1%
12,Cc1nn2c(-c3ccc(S(=O)(=O)N4CCN(C)CC4)o3)nnc2c2ccccc12,1.51%
13,Cc1cc2c(cc(C(=O)NCc3cccnc3)n2Cc2ccc(Cl)cc2)o1,13%
14,COc1ccc(N2CCOCC2)c(NC(=O)c2cccnc2)c1,0.01%
15,CCN(Cc1cn2cccnc2n1)C1CCCCC1,-4.78%
16,Cc1nc2ccc(Cl)cc2nc1C,-3.83%
17,Cc1nc(N)nc(Cl)c1Cc1ccc(Cl)cc1,2.03%
18,O=[N+]([O-])c1cc2c(cc1CN1CCN(c3ccc(F)cc3)CC1)OCO2,-3.23%
19,CCOc1ccc(-c2nc(S(=O)(=O)c3ccccc3)c(NC)o2)cc1,-1.53%
20,COCCCNC(=O)CCCN1C(=O)c2cccnc2Sc2ccccc21,-9.37%
21,COc1ccc(N2CCN(c3nc4c(C)cccn4c(=O)c3/C=C(\C#N)C(N)=O)CC2)cc1,0.07%
22,COc1cc(Cl)ccc1OCc1cc(C(=O)N2CCC(N(C)C)C2)no1 (configuration not stated),4.49%
23,COCc1cc(CN2CCCC2)c(O)c2ncccc12,0.6%
24,O=[N+]([O-])c1cc(CN2CCN(c3ccccc3)CC2)c(O)c2ncccc12,14%
25,O=C(Oc1c(CN2CCOCC2)cc(Cl)c2cccnc12)c1ccccc1Cl,13.4%

row,SMILES,inhibition
1,O=[N+]([O-])c1cccc2c(N3CCOCC3)ccnc12,-2.73%
2,Oc1c(CN2CCCCC2)cc(Br)c2cccnc12,-2.58%
3,CN1CCN(Cc2cc(COCc3ccccc3)c3cccnc3c2O)CC1,21%
4,O=C(COC(=O)c1cc[n+]([O-])cc1)Nc1c(Cl)cccc1C(F)(F)F,0.58%
5,Cc1occc1-c1nnc(SCCNCCO)o1,-0.93%
6,CCn1ccnc1[C@@H]1C[C@H]2CN(Cc3cccc(Cl)c3)C(=O)[C@]23CCCN13,3.68%
7,CCN1C(=O)CSc2ccc(C(=O)NCc3ccc(OC)cc3)cc21,-1.69%
8,COc1ccc(S(=O)(=O)NN=C2CCCC2)cc1,1.9%
9,O=C(c1oc(=O)c2ccccc2c1-c1ccccc1)N1CCC(O)CC1,18.1%
10,CCOc1ccccc1N1CCN(CC(=O)Nc2ncc(C)s2)CC1,-2.9%
11,Oc1cccc(/C=N/N=C/c2cccc(O)c2O)c1O,16.2%
12,Oc1c(Br)cc(Br)cc1C=NCc1ccc(F)cc1,10.4%
13,Oc1cccc(C=NCc2ccccc2)c1,4.18%
14,O=C(Cc1ccccc1)N/N=C/c1cc(Br)cc(Br)c1O,-8.98%
15,CCOc1ccccc1N(CC(=O)N/N=C(\C)c1cccc(Br)c1)S(C)(=O)=O,-0.46%
16,CC(C)C[C@H](NC(=O)c1[nH]cnc1C(=O)N[C@H](C)c1ccccc1)C(=O)OC(C)(C)C,-2.19%
17,CCCCCCCCOC(=O)C[N+](C)(C)C/C=C(/C)Cl,2.02%
18,CCCCCCCCCCCCOC(=O)C[N+](C)(C)C,0.96%
19,Cc1cc(C(=O)NCCN2CCOCC2)ccc1[N+](=O)[O-],-2.2%
20,Cc1nc(N)c(Cc2ccccc2F)c(N)n1,2.15%
21,Nc1nc(-c2ccccn2)nc(N)c1Cc1ccc(Cl)cc1Cl,3.01%
22,COc1ccc(C(=O)NCC(=O)N2CCN(c3ccccc3)CC2)cc1,-3.55%
